Data reported in PubChem BioAssay AID1845226 (National Center for Advancing Translational Sciences (NCATS), 2023).
Inconclusive results are not listed. Values without a mark were called inactive. Active and inactive are the calls of the source. Calls follow the shape of the dose curve; as a rule, active = well fitted inhibition curve with a large enough effect; inconclusive = small, poorly fitted or top-dose-only effect; inactive = no such curve, though single readings can be large or run the other way.

experiment: Confirmatory fluorescence-based thiol-reactive (MSTI) qHTS assay for identification of artifact compounds; details: MSTI thiol-reactivity probe, 1 h; series mostly up to 39.2 µM; activity change, negative = inhibition: at the top concentration
In short: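 Concentration–response testing used 4 uM MSTI. Signal read at Ex 525/Em 598 nm after one hour in darkness at ambient temperature.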
Potency is read from the fitted curve at half-maximal effect.

Structure (SMILES)	activity change, negative = inhibition [%]	Potency
CCOC(=O)c1c(C)c(C(=O)NCc2ccc(Cl)cc2)c(C)n1CC	111	–
C=Cc1ccc(Cn2c(C)c(CNCc3cccc(Br)c3)c(C(=O)O)c2C)cc1	-1.73	–
COC(=O)c1cc(NC(=O)c2ccc3c(c2)NC(=O)c2ccccc2S3)cc(C(=O)OC)c1	428	–
COc1ccc(C2Nc3ccccc3C(=O)N2CC(C)(C)C)cc1COc1ccc(NC(C)=O)cc1 (stereo not given)	43.5	–
COC(=O)[C@@H]1[C@H]2C[C@H]3c4[nH]c5cc(OC)ccc5c4CCN3C[C@@H]2C[C@@H](OC(=O)c2cc(OC)c(OC)c(OC)c2)[C@@H]1OC	–	7.91 µM (active)
Cc1ccc(-c2nnc(Nc3cccc(O)c3)c3ccccc23)cc1S(=O)(=O)N1CCN(C)CC1	36.6	–
Cc1ccc(NC(=O)Cn2c(=O)oc3cc(S(=O)(=O)N4CCCCC4)ccc32)c(Cl)c1	261	–
Cc1cccc(NC(=O)CSc2nc3c([nH]c4ccccc43)c(=O)n2C)c1	86.5	–
CCC(Sc1ncc(S(=O)(=O)c2ccc(Cl)cc2)c(=O)[nH]1)C(=O)Nc1ccc(OC)cc1 (stereo not given)	118	–
Cc1ccc(Cn2ccc(NC(=O)c3cc(-c4ccc(Cl)c(Cl)c4)on3)n2)cc1	175	–
CCCN(C(=O)Cc1c(C(=O)O)[nH]c2ccc(Cl)cc12)c1ccc(OCC)cc1	158	–
O=C(CSc1nnc(-c2cccc(F)c2)c(-c2cccc(F)c2)n1)NC1CCCCC1	89.3	–
COc1ccc(CCn2c3c(c(=O)[nH]c2=S)CN(C(C)C)CN3)cc1OC	48.3	–
Cc1sc2ncn(CC(=O)N3CCN(c4ccccc4)CC3)c(=O)c2c1S(=O)(=O)N1CCC(C)CC1	13.5	–
Clc1ccccc1Cn1c(-c2cccs2)nc2ccccc21	76.1	–
